Results published in PubChem BioAssay AID1259343 (VanderVen Lab, College of Veterinary Medicine, Cornell …, 2017).
Screen size: about 6,200 compounds; about 2,900 (47%) were called active. The set was probably picked from earlier hits. The list shows a part of the results. Values without a mark were called inactive. Cut-off read from the data, not from the text of the source: active = inhibition above about 50%; inactive = the rest.

assay: Mycobacterium tuberculosis growth inhibition, primary screen (AID 1259343); conditions: inhibition: at 10 µM, hits give high values; outcome: 10 uM

Compound | inhibition
N#CC(C#N)=NNc1ccc2c(c1)OCO2 | 45.5%
CSc1nnc(SCc2ccc([N+](=O)[O-])cc2)s1 | -12.4%
Cc1cc(Cl)cc2sc(N(CCCn3ccnc3)C(=O)/C=C/c3cccs3)nc12 | 75.5% (active)
CSc1ccccc1OCc1cc(C(=O)N(C)Cc2ccc(F)cc2)no1 | 15.7%
Cc1nc(NC(=O)c2c(C)nn(CC(C)C)c2Cl)sc1C | 12.5%
O=C(Nc1nnc(SCCc2ccccc2)s1)C1CCCCC1 | 3.18%
CN(C)c1ccc(C=NNC2=Nc3cccc4cccc2c34)cc1 | 18.6%
C(#Cc1ccccc1)CN1CCN(C/C=C/c2ccccc2)CC1 | 80.2% (active)
CCOC(=O)C1CCN(C2CCN(c3nncc(-c4ccccc4)n3)CC2)CC1 | -15.5%
Fc1ccccc1Cn1nnc(-c2ccc(Br)cc2)n1 | 94.7% (active)
CCOc1ccc(NC(=O)CCSc2nnc(C)s2)cc1 | 91.3% (active)
O=C(CNc1ccc(Cl)cc1F)N1CCN(c2ccccc2)CC1 | 16.7%
Cc1oc(C)c(C(=O)NC2(c3ccccc3)CCC2)c1Br | 20.5%
O=C(NCc1ccc(Cl)s1)c1ccc(Br)o1 | -14.3%
CCOc1ccc(/C=N\Nc2nc(-c3ccc(OC)c(OC)c3)cs2)cc1 | 79.8% (active)
Cn1c(CCC(=O)Nc2ccc(F)cc2F)nc(=O)c2ccccc21 | 72.3% (active)
S=c1ccss1 | 101% (active)
O=c1[nH]c(CN2CCN(c3ccccc3F)CC2)nc2ccsc12 | 13.7%
COC(=O)c1cc(C=O)c2ccc3ccccc3n12 | 27.1%
CC(=NNC(=O)c1cc(-c2cccc3ccccc23)n[nH]1)c1ccccc1O | 41.3%
Nc1ccc(-n2cnc3ccccc32)cc1 | 90.2% (active)
S=C(NCC1CCCCC1)Nc1ccccc1Cl | 89.6% (active)
OC(c1ccccc1)C1CCN(c2cncc(Cl)n2)CC1 (stereo not drawn) | 44.6%
CC(NC(=O)C1Cc2ccccc2O1)c1ccc(Cl)s1 (stereo not drawn) | 4.06%
COc1cccc(-c2cc(CC(=O)NCCC3=CCCCC3)no2)c1 | 83.2% (active)
Cc1ccc(OCCN(C)c2ccccc2)cn1 | -0.64%

Compound | inhibition
c1ccc(-c2noc3nc(NC4CC4)ccc23)cc1 | 44.6%
CSc1nc2c(c(=O)n(C)c(=O)n2C)n1CCCc1ccccc1 | 28.2%
CC(NC(=O)c1cc(C2CC2)on1)c1cc(Cl)ccc1Cl (stereo not drawn) | 56.5% (active)
Cc1cc(C)cc(-c2n[nH]c(=S)o2)c1 | 101% (active)
CC(=O)Nc1cccc(CNc2ccc(Br)cn2)c1 | 2.55%
COc1ccc(-c2cc(O)cc3sc(=O)oc23)cc1 | 69.8% (active)
O=C(N=C1N=C2C=CC(Br)=CN2Cc2ccccc21)c1ccccn1 | 10.5%
CC(C)OCCCNC(=O)Cc1cc(-c2cc3ccccc3o2)on1 | 90.9% (active)
CCN1CCc2c(sc(NC(=O)c3ccc([N+](=O)[O-])cc3)c2-c2nc3ccccc3s2)C1 | 42.7%
O=C(c1ccc(Cl)cc1)c1c(O)cc(-c2ccc(Cl)cc2)oc1=O | 84% (active)
Cc1nc(-n2nc(-c3cccs3)cc2NC(=O)CCC2CCCC2)[nH]c(=O)c1C | 101% (active)
CC1CCCC(C)N1CCNc1ccc2c(-c3ccc(F)cc3)noc2n1 (stereo not drawn) | 47.2%
O=[N+]([O-])c1ccc(C=NN(c2ccccc2)c2ccccc2)o1 | 47.1%
Cc1nn(CC(O)Cn2c(C)c(C)c3cccc(Cl)c32)c(C)c1Br (stereo not drawn) | 25.1%
CC(C)c1ccc(CCNC(=O)CNc2ccc(C#N)c(Cl)c2)cc1 | 2.06%
Cn1ccnc1-c1nccn1Cc1ccc(CN2CCCC2)cc1 | -4.25%
CCc1ccc(-c2cc(C(=O)N=Nc3c(O)[nH]c4ccccc34)[nH]n2)cc1 | 18.3%
CC(C)CC(=O)NC(=S)NCc1ccccc1 | 52.5% (active)
Cc1ccccc1C1CCCN(C(=O)c2cc(COc3cccc4cnccc34)on2)C1 (stereo not drawn) | 46.4%
Cn1nc(C(=O)NCC23CC4CC(CC(C4)C2)C3)ccc1=O | 77.1% (active)
CC(=O)Oc1ccc(N2C(=O)c3cccc4c([N+](=O)[O-])ccc(c34)C2=O)cc1 | 36.4%
Oc1ccccc1C1CC(c2ccc3c(c2)OCO3)=NC(c2cccc(F)c2)N1 (stereo not drawn) | -19.4%
Clc1ccc(Cn2ncc3c(N4CCN(c5cccc(Cl)c5)CC4)ncnc32)cc1 | 14.4%
Cc1occc1-c1nnc(SCc2nnc(-c3ccco3)o2)o1 | 92.5% (active)
CCCc1cc(=O)[nH]c(-n2nc(C)cc2NC(=O)c2ccc(OCC)cc2)n1 | 100% (active)
COc1ccc(C2NC(=O)NC(C)=C2C(=O)OCc2ccccc2)c(OC)c1 (stereo not drawn) | -11.8%

Compound | inhibition
S=c1[nH]nc(COc2ccc(Cl)cc2)o1 | 91.8% (active)
NC(c1ccccc1)c1csc(Nc2ccc(C(F)(F)F)cn2)n1 (stereo not drawn) | 1.35%
O=C1c2ccccc2C(=O)N1CC1CC2C=CC1C2 (stereo not drawn) | 38.1%
Cc1ccc(CSc2nc(CC(=O)NCc3ccco3)cs2)cc1 | 90.2% (active)
COc1cccc(-c2ccc(NC(=O)C3CCCN(C(=O)c4ccoc4)C3)cc2)c1 (stereo not drawn) | inactive
O=S(=O)(NCCCC1CCCCC1)N1CCCCCC1 | 26.3%
CC(NC(=O)c1ccc(Cl)o1)c1ccc(C(F)(F)F)cc1 (stereo not drawn) | 85.3% (active)
Cc1nc(-n2nc(-c3ccco3)cc2NC(=O)COc2ccc(F)cc2)[nH]c(=O)c1C | 100% (active)
Cc1oc(-c2ccccc2)nc1C(=O)NCC1CCCCC1 | 16.3%
CCOC(=O)CNc1c(-c2ccccc2Cl)nc2ccc(Br)cn12 | 88.4% (active)
O=C(Nc1ccc(Oc2ccccc2F)cc1)C1CCN(C(=O)C2CC23CCC3)CC1 (stereo not drawn) | 91.3% (active)
O=S(=O)(Nc1ccc(OC(F)F)c(Cl)c1)c1ccc(Cl)c(Cl)c1 | -2.94%
COc1ccc(-c2ccc(S(=O)(=O)N3CCCCCC3)cc2)cc1 | 81.1% (active)
CCCCCn1c(=O)c2c(nc3n2CCN3Cc2ccco2)n(C)c1=O | 61% (active)
O=C1c2cccc([N+](=O)[O-])c2C(=O)N1CNc1ccc(Cl)c(Cl)c1 | 45.5%
N#Cc1nc(COc2ccc(Br)cc2)oc1NCCCn1ccnc1 | 62.4% (active)
CCOC(=O)CNC(=O)CSc1ncnc2c1nnn2-c1ccc(OC)cc1 | -7.53%
O=C(Nc1cccc(-c2ccc(F)cc2)c1)C1CCCN(Cc2cccnc2)C1 (stereo not drawn) | 47.1%
O=c1c(-c2ccccc2)c1-c1ccccc1 | 86.5% (active)
O=C(O)c1cc(-c2ccccc2Cl)nc2cc(-c3ccccc3)nn12 | 96.6% (active)
O=C(Nc1cccc(-c2cscn2)c1)C1CCN(Cc2cccc(-c3ccco3)c2)CC1 | 86.2% (active)
O=C(Nc1ccc(F)cc1F)N1CCC(Cc2ccc(-n3cccc3)cc2)CC1 | 51% (active)
N/C(=N/O)c1cncc(OCC(F)(F)F)n1 | 92% (active)
COc1ccc(C=NOCc2ccc(Cl)c(Cl)c2)c(OC)c1 | 32.8%
COc1ccc(N2C(=O)C(c3c(C(C)C)[nH]n(-c4ccc(Cl)cc4)c3=O)=C(N3CCC(C)CC3)C2=O)c(OC)c1 | 39%
O=C(Cc1ccc(Cl)cc1)NCCSc1ncc(-c2ccccc2)[nH]1 | 60.9% (active)

Compound | inhibition
COc1ccc(-c2noc(COc3cccc4c3OCCO4)n2)cc1 | 51.6% (active)
Fc1ccccc1-c1cnnc(NCCc2cccc(Cl)c2)n1 | 37.3%
Fc1ccccc1-c1nnc(SCc2ccccc2Br)o1 | 1.69%
NC(=O)CSc1nccc2c(OCc3ccc(F)cc3)cccc12 | 77.4% (active)
CCCc1nc(CN2Cc3ccccc3-c3ccccc3C2)no1 | -15.3%
COc1ccc(OCc2cc(C(=O)N(C)CC3CCCCO3)no2)c(Cl)c1 (stereo not drawn) | inactive
CCc1ccc(N2C(=O)C3N=NN(Cc4nc(-c5cccc(Cl)c5)oc4C)C3C2=O)cc1 (stereo not drawn) | 83.4% (active)
Cc1cc(-c2ccc(NC3=NCCCS3)cc2)nc2ccccc12 | 20.2%
Oc1ccc(Nc2nc3nonc3nc2Nc2cccc(Br)c2)cc1 | 49.2%
CN(C)CCCNc1cc(C(C)(C)C)nc2c(-c3ccccc3)cnn12 | 74% (active)
CCc1cc(C(=O)O)c(NC(=O)c2ccccc2C)s1 | 18.1%
Cc1ccc(C(C)C)cc1OCCCn1cnc2ccccc21 | 78.4% (active)
S=C(NN=C1CC2CC=CC12)NC1CCCCC1 (stereo not drawn) | 1.05%
FC(F)(F)CCc1ccnc(NCC2COc3ccccc3O2)n1 (stereo not drawn) | 24.3%
CC(C)c1cccc(-c2nc3c(NCCc4ccncc4)nccc3[nH]2)c1 | 51.9% (active)
COc1ccc(-c2nc(CNc3ccc(C)c(F)c3)no2)cc1 | 91.5% (active)
Cc1ccc(C(=O)N2CCC(c3ccc(F)cc3)CC2)s1 | 33.5%
c1ccc(-c2ccc(C(c3ccccc3)n3ccnc3)cc2)cc1 (stereo not drawn) | 79.7% (active)
Cc1ccc(Nc2n[nH]nc2C(=O)Nc2ccc(C)cc2Cl)cc1 | 83.6% (active)
COc1ccc(F)cc1-c1csc(-c2ccc(NC(=O)C3CC3)cc2)n1 | 71.9% (active)
COc1cc(OC)c2c(OC)c(-c3ccc4c(c3)OCO4)c(=O)oc2c1 | 70.6% (active)
CCc1ccc(S(=O)(=O)Nc2cccc(-c3nc4cccnc4s3)c2C)s1 | 62.5% (active)
Cc1ccc(-c2nsc(SCC(=O)Nc3cccc([N+](=O)[O-])c3)n2)cc1 | 71.1% (active)
CCNC(=O)c1ccc([N+](=O)[O-])o1 | 15.7%
O=C(CSCc1ccncc1)Nc1ccc(-c2cncnc2)cc1 | 89.9% (active)
